Yp Topo-I inh = blocks Yersinia pestis topoisomerase I activity | Y. pestis Topo-I cleavage product accumulation, plate reader | activity, % at 10 µM | actives 0.064% (n = 360,000) | AID 504884; in the data active means activity above about 50%, passing the limit was not always enough; inconclusive means no clear call, values can overlap the other calls
SARS 3CLpro inh = SARS-CoV 3CLpro protease inhibition | actives 0.14% (n = 290,000) | recombinant SARS-CoV 3CLpro, quenched FRET peptide cleavage | P0C6X7 | AID 1706 | inhibition, % at 6 µM; in the data active means inhibition above about 12%
BJeLR viability = BJeLR cell viability loss; actives 0.17% (n = 300,000); AID 1554; inhibition, % (no concentration beside the values); BJeLR (HRASV12) viability, CellTiter-Glo ATP luminescence, 48 h; in the data active means inhibition above about 50%; inconclusive means no clear call, values can overlap the other calls
PfHsp40 rescue = restores yeast growth despite PfHsp40 toxicity; S. cerevisiae expressing PfHsp40, growth rescue, ATP luminescence; growth rescue, % at 12.5 µM; actives 0.68% (n = 340,000); AID 504582; in the data active means growth rescue above about 28%, passing the limit was not always enough; inconclusive means no clear call, values can overlap the other calls;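 further: yeast W303a lacking pdr1 and pdr3 grown in galactose medium; growth measured after three days at 30 °C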
Mtb BioA inh = blocks M. tuberculosis BioA enzyme activity; purified M. tuberculosis BioA enzyme, plate reader; AID 602481; inhibition, % at 9.99 µM; actives 0.096% (n = 360,000); in the data active means inhibition above about 40%; inconclusive means no clear call, values can overlap the other calls
MazF activator = MazEF (E. coli) toxin RNase activation; actives 0.32% (n = 350,000); P0AE70; FAM/BHQ RNA-DNA oligo cleavage fluorescence, 5 h; activation, % at 20 µM; in the data active means activation above about 50%
Target sequence (P0AE70 whole entry, looked up): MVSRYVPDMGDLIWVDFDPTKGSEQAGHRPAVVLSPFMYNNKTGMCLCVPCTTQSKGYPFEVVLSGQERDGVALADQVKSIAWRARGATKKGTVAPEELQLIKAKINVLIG
* hit, by the source's call; u = inconclusive; x = no result shown; + = active, no number; ! = a repeat was not active. An excerpt weighted towards active compounds, which were near 1.1% of everything screened.

SMILES	Yp Topo-I inh	SARS 3CLpro inh	BJeLR viability	PfHsp40 rescue	Mtb BioA inh	MazF activator
c1ccc(-n2nnnc2SCc2ccccn2)cc1	-1	-7	20	-1	0	-5
CCOc1ccc(NCc2cc3c(C(C)(C)C)nn(-c4ccccc4)c3[nH]c2=O)cc1	-1	6	-3	43*	0	-6
COc1ccc(NC(=O)Nc2ccc3c(c2)C(=O)N([C@@H](C)CO)C[C@H](C)[C@@H](CN(C)C)OCCCC[C@H](C)O3)cc1	x	x	x	x	2	x
Cc1ccc(S(=O)(=O)Nc2cccc3c2O[C@H](CN(C)C(=O)NC(C)C)[C@@H](C)CN([C@H](C)CO)C3=O)cc1	x	x	x	x	-2	x
O=c1[nH]c(CN2CCN(S(=O)(=O)/C=C/c3ccccc3)CC2)nc2cc(Cl)ccc12	6	5	-1	97*	-2	-6
Oc1c(Cl)cc(Cl)cc1/C=N/NC(=S)NC1CC2C=CC1C2 (stereo not drawn)	8	1	1	132*	0	1
C[C@@H]1CN([C@H](C)CO)C(=O)c2cc(C#Cc3cccc(F)c3)cnc2O[C@H]1CN(C)C(=O)C1CCOCC1	x	x	x	x	0	x
Cc1cccc(NC(=S)N/N=C/c2cccc([N+](=O)[O-])c2)c1	-5	-1	10	0	-1	58*
CC(=O)CSc1nc2cc3c(cc2cc1C#N)OCCO3	2	1	21	1	x	80*
CNC[C@@H]1OCCCC[C@@H](C)Oc2ccc(NC(=O)c3ccncc3)cc2C(=O)N([C@H](C)CO)C[C@H]1C	x	x	x	x	-2	x
CCCCn1nc(NC(=O)c2cccs2)c2cc3cc(OC)ccc3nc21	4	6	-3	6	-2	-2
CCC(=NCCC(c1ccccc1)c1ccccc1)c1c(O)[nH]c(=O)[nH]c1=O	66*	-3	10	1	-1	-11
CN1c2ccc(-c3ccccc3)cc2[C@@H]2[C@@H](CCN2C(=O)c2ccncc2)[C@H]1CO	x	x	x	x	3	x
C[C@@H]1CCCCO[C@@H](CN(C)S(=O)(=O)c2cccs2)[C@@H](C)CN([C@H](C)CO)C(=O)c2cc(NS(=O)(=O)c3cn(C)cn3)ccc2O1	x	x	x	x	2	x
COc1ccc(CN(C)C[C@H]2Oc3ccc(NC(=O)C4CC4)cc3CC(=O)N([C@@H](C)CO)C[C@H]2C)cc1	x	x	x	x	2	x
Nc1cc2nc3ccccc3oc-2cc1=O	-14	-1	x	376*	2	-4
CCOC(=O)c1sc(-c2ccccc2)cc1N	7	1	9	1	2	-6
COC(=O)C1=C(c2ccc(-c3ccccc3)c(F)c2)C[C@@H]2CC[C@H]1N2C(=O)NCc1ccco1	56*	x	x	4	0	-2
Cc1ccc(S(=O)(=O)N(C)C[C@@H]2Oc3ccc(NC(=O)Nc4c(C)noc4C)cc3CC(=O)N([C@@H](C)CO)C[C@@H]2C)cc1	x	x	x	x	-1	x
CC1CC(=O)N(c2ccc(NCc3ccc(Cl)cc3)c([N+](=O)[O-])c2)C1=O (stereo not drawn)	19	-3	-7	1	1	214*
CCOc1ccc(S(=O)(=O)Nc2cc(SCC(=O)O)c(O)c3ccccc23)cc1	-5	7	5	1	0	3
Cc1nc(SCc2ccc(Cl)c(Cl)c2)n[nH]1	-10	-3	3	3	0	4
CCC1=NN(C(=O)c2ccccc2Br)C(O)(c2ccc(Br)cc2)C1 (stereo not drawn)	u	-1	9	1	2	-19
Cc1ccc(S(=O)(=O)/N=C2\C=C(Nc3cccc(C(=O)O)c3)C(=O)c3ccccc32)c(C)c1	-11	8	30	0	5	0
Cc1ccc(C2=CC(c3ccc(C)cc3)n3ncnc3N2)cc1 (stereo not drawn)	30	x	5	69*	-1	8
SMILES	Yp Topo-I inh	SARS 3CLpro inh	BJeLR viability	PfHsp40 rescue	Mtb BioA inh	MazF activator
Cc1ccc(S(=O)(=O)Nc2cccc3c2O[C@H](CN(C)S(=O)(=O)c2ccccc2)[C@@H](C)CN([C@H](C)CO)C3=O)cc1	x	x	x	x	1	x
C[C@@H](NC(=O)[C@@H]1[C@@H](CO)[C@@H]2Cn3c(cccc3=O)[C@@H]2N1S(C)(=O)=O)c1ccccc1	x	x	x	x	9	x
O=C(N/N=C/c1cc(Cl)ccc1O)c1ccccc1Br	-7	0	7	108*	x	4
O=C(COc1ccc(Cl)cc1Cl)NCCCn1ccnc1	-6	1	-4	0	0	-1
CNC(=O)c1cc2c(cn1)[nH]c1ccccc12	-3	x	-1	60*	-1	2
O=C(C[C@@H]1C[C@@H]2c3cc(NC(=O)c4ccc5c(c4)OCO5)ccc3O[C@@H]2[C@H](CO)O1)NCc1cccc(F)c1	x	x	x	x	-1	x
O=C(c1ccco1)N1CCN(C(=O)c2ccccc2OCc2ccc(Cl)cc2)CC1	34	x	-4	253*	3	3
CCCCCCCCCCOC(=O)Cn1c(COc2ccc(OC)cc2)[n+](C)c2ccccc21	-14	2	7	383*!	18	-74
CC[C@]12c3[nH]c4ccc(OC)cc4c3CCN1C(=O)C(CC(=O)NCCCOC)C[C@@H]2C(=O)N1CCN(C(=O)C2CC2)CC1 (stereo partly drawn)	-5	x	x	0	-1	75*
O=C(CSc1cccc[n+]1[O-])Nc1ccccc1C(F)(F)F	2	x	x	-1	x	6
COc1ccccc1C1CCN(C(=O)c2ccc(Cl)cc2)CC1	6	2	6	199*	-1	-4
C/C(=N\NC(=S)NC1CCCCC1)c1c(F)cccc1F	21	-1	-1	45*	0	-9
O=C(CS(=O)c1ccccc1[N+](=O)[O-])Oc1ccc(Br)cc1 (stereo not drawn)	10	0	2	68*	x	3
CCOc1ccc(CC(=O)C2C(=O)CC(C)(C)CC2=O)cc1OCC	4	2	-10	-3	-2	-4
COc1ccccc1CNn1c(-c2cccc(C)c2)nc2ccccc2c1=O	3	-2	3	42*	0	8
O=C(Nc1cccc(Cl)c1)c1ccc(NCC2CCCO2)c([N+](=O)[O-])c1 (stereo not drawn)	0	1	5	1	-1	67*
Cc1ccc(C(=O)OCC(=O)Nc2c(C)n(C)n(-c3ccccc3)c2=O)cc1[N+](=O)[O-]	1	0	1	1	x	50*
CCC(=O)c1ccc(OCC(=O)Nc2nc(-c3cccnc3)cs2)cc1	5	x	8	0	0	1
C[C@@H](NC(=O)C[C@H]1CC[C@H]2[C@@H](COC[C@H](O)CN2C(=O)Nc2ccccc2)O1)c1ccccc1	x	x	x	x	-3	x
CO[C@@H]1CN(C)C(=O)c2cc(NC(=O)c3cc(C)on3)ccc2OC[C@H](C)N(CC2CC2)C[C@@H]1C	x	x	x	x	-1	x
Cn1c(SCc2ccc(Cl)cc2Cl)nc(C(F)(F)F)cc1=O	-1	2	15	0	-1	-17

Screening data: PubChem BioAssay, several laboratories
